Screens from PubChem BioAssay.
TbREL1 primary – TbREL1 RNA ligase inhibitors, primary screen, biochemical, FRET fluorescence. 89,000 tested, 0.49% active. TbREL1 RNA ligation. AID 1117264, 2014. inhibition, % at 9.66 µM;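 active means inhibition above the mean inhibition across all screened compounds plus 3 SD, cut at about 11% in these data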;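 further: 0% = plate median of test wells and 100% = NSC42067 control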
Target sequence (P86926 whole entry, looked up): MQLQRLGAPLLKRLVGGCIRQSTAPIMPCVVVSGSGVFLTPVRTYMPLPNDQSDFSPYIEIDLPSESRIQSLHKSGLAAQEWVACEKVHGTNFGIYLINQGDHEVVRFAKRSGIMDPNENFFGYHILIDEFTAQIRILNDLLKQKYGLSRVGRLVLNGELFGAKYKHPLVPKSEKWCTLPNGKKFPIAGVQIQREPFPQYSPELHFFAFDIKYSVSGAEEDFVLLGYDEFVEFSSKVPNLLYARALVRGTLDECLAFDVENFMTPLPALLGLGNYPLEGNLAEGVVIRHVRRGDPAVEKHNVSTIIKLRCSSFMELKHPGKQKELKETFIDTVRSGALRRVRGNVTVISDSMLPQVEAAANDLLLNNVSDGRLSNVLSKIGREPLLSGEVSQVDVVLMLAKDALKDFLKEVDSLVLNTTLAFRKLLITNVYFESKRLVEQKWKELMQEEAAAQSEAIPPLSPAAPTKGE
TbREL1 confirm – TbREL1 RNA ligase inhibitors, confirmation, biochemical, FRET fluorescence, triplicate. shares compounds with TbREL1 primary. TbREL1 RNA ligation. inhibition, % at 9.66 µM. 390 tested, 37% active. AID 1117282, 2014;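 active means mean inhibition across replicates above a set limit taken from the earlier primary screen, cut at about 11% in these data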;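 further: 0% = REL1 with substrate and DMSO and 100% = REL1 plus control inhibitor NSC42067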
Active calls of the source: *. This is one part of a sample in which hits are shown more often than they occur.

SMILES	TbREL1 primary	others
Cc1ccc(N(C(=O)c2ccco2)C(C(=O)NC2CCCC2)c2ccco2)c(C)c1 (stereo not drawn)	-1.7
CC(C)C1=CC2C3C(C(C(C)C)=CC(=O)[C@@]3(C)O)C1C(=O)C2(C)O (stereo partly drawn)	-1.8
Cc1nn(C)c(C)c1NC(=O)C12CC3CC(CC(C3)C1)C2	1.9
COC(=O)C1=C(C)N(Cc2ccc(Cl)cc2)C(=S)NC1c1cccc(OC)c1 (stereo not drawn)	-7.2
O=S1(=O)c2c(cccc2N2CC[C@@H](O)C2)O[C@H]2CCN1C2	-0.8
O=C(O)c1cccc(S(=O)(=O)N(Cc2ccccc2)c2ccc(Cl)cc2)c1	-1.3
CCCCNC(=O)NCC1CCN(Cc2ccc(OC)cc2)CC1	5.4
Nc1cc(S(=O)(=O)c2ccc(O)c(N)c2)ccc1O	-2.4
CCCCN1C(=O)N2CCc3ccccc3C2CS1(=O)=O (stereo not drawn)	-1.6
S=C(Nc1ccc(Br)cc1)OCCN1CCCC12CCC(c1ccccc1)CC2 (stereo not drawn)	-1.4
COCCN=C1N[C@@H](c2cccc(C(F)(F)F)c2)C(C(=O)OC)=C(C)N1Cc1ccccc1	14.2*	TbREL1 confirm=17.8*
NC(=O)C1CCN(c2nc(-c3ccc4c(c3)OCCCO4)cs2)CC1	-0.6
COc1ccc2c(c1)N[C@@](CCN1C(=O)c3ccccc3C1=O)(c1[nH]c3ccccc3c1CCN1C(=O)c3ccccc3C1=O)C2=O	1.8
Cc1cn(CC(=O)N[C@H](C)c2cccc3ccccc23)c(=O)[nH]c1=O	-0.6
O=C(Cn1nnc(-c2ccccc2F)n1)Nc1ccc(F)cc1F	0.6
COC(=O)C1=C(C)N(Cc2ccc(Cl)cc2)C(=S)NC1c1ccc(Cl)cc1 (stereo not drawn)	-3.8
Nn1c(SCC(=O)Nc2cccc(C(F)(F)F)c2)nncc1=O	5.3
COc1cc(NC(=O)c2ccccc2)c(C)cc1NC(=O)CSc1nnc(COc2ccccc2)n1Cc1ccco1	3.4
CCCCCCCN1C(Nc2ccccc2)=NC[C@@H]1CC(C)C	11.9*	TbREL1 confirm=20.0*
COC(=O)[C@@]1(C(C)C)N=C(c2cc(OC)c(OC)c(OC)c2)[C@]2(O1)C(=O)N(Cc1cn(Cc3ccccc3)nn1)c1ccc(F)cc12	2.8
O=C(CCCN1C(=O)/C(=C\c2ccccc2)SC1=S)Nc1ccc(O)cc1	-1.3
Cc1ccc(C(=O)N[C@@H](C)CN2C3=NC[C@H](C(C)C)N3C[C@H]2Cc2ccc(O)cc2)cc1Br	8.0
COc1ccc2c(c1)[C@@]1(NCCc3c1[nH]c1ccc(OC)cc31)C(=O)N2	-2.6
S=c1[nH]nc(-c2n[nH]c3c2CCC3)n1N=Cc1ccc(OCc2ccccc2)cc1	3.5
COc1cc(C(=O)N2CCN(S(=O)(=O)c3cc(C)ccc3C)CC2)ccc1OCC(=O)N1CCOCC1	6.6
SMILES	TbREL1 primary	others
COc1ccc(-c2nnc(SCc3c(F)cccc3F)n2N)cc1	-1.7
Cc1onc(-c2c(F)cccc2Cl)c1C(=O)Nc1cc(S(=O)(=O)N2CCCCC2)ccc1O	22.5*	TbREL1 confirm=2.3
Cc1onc(-c2ccccc2)c1C(=O)N(Cc1ccccn1)Cc1ccccn1	11.3*	TbREL1 confirm=4.1
Cc1ccccc1NC(=O)CN1CCN(c2nc(-c3ccccc3)cs2)CC1	-0.6
COc1ccc(/C=N/NC(=O)c2cccc(NC(=O)c3ccccc3Cl)c2)cc1	1.6
COc1ccc(-c2cc(-c3ccccc3)nc(SCC(=O)Nc3nccs3)c2C#N)cc1	-0.6
CN(C)CCCNc1ncnc2sc(-c3ccccc3)cc12	14.0*	TbREL1 confirm=4.0
O=C(O)c1ccnc(C(=O)O)c1	12.6*	TbREL1 confirm=15.6*
CCCCCCCCN1C(=O)[C@@H](CC(=O)NCCCCc2ccccc2)C[C@@]2(C(=O)OC)C1=C[C@H](COCc1ccccc1)O[C@@H]2C	2.2
COc1ccc(Cl)cc1NC(=S)N1CCN(c2ncccn2)CC1	-0.7
COC(=O)C1=C(C)N(Cc2ccccc2)C(=S)NC1c1cccc(OC)c1 (stereo not drawn)	-5.1
CC(C)C[C@H]1CNC(=S)N1CC1CCCN1C[C@H](CC(C)C)N1C[C@H](Cc2ccccc2)N(CC2CCCCCC2)C1=S (stereo partly drawn)	-4.0
CCOc1ccc(C(=O)O)cc1OC	-1.1
Cc1cc(NS(=O)(=O)c2ccc(NC(=S)NC(=O)c3ccccc3)cc2)no1	-1.0
COC(=O)[C@]12CCCCC=C1N(Cc1ccc(OC)cc1)C(=O)[C@@H]2CC(=O)NCCC(C)C	-1.9
O=C(c1ccoc1)N1CCN(c2cc(-c3ccco3)nc3cc(-c4ccco4)nn23)CC1	6.2
O=C(Nc1ccc(C(O)(C(F)(F)F)C(F)(F)F)cc1)c1ccc(F)cc1Cl	6.4
COc1ccccc1CNC(=O)COC(=O)CC1CC2CCC1C2 (stereo not drawn)	5.0
CC(C)CNC(=O)COC(=O)c1c2c(nc3ccccc13)/C(=C\c1cccs1)CC2	-4.4
COC(=O)C1=C(C)N(Cc2ccccc2)C(=O)N[C@H]1c1cccc(F)c1	-2.5
CC(C)(N[C@@H](Cc1ccccc1)C(=O)NCCCc1ccccc1)C(=O)NCc1ccccc1	-3.3
N#Cc1c(SCC(=O)Nc2nccs2)sc2c(O)cc(=O)[nH]c12	37.9*	TbREL1 confirm=23.0*
O=C(OCC#CCSc1nnc(-c2ccc3ccccc3c2)o1)c1cccs1	1.3
CC(C)c1nnc(NC(=O)CCC(=O)NCc2ccc3c(c2)OCO3)s1	17.6*	TbREL1 confirm=4.5
COc1ccc([C@H]2OC(=O)C[C@H]2C(=O)N2CCN(c3ccccc3Cl)CC2)cc1OC	0.2
SMILES	TbREL1 primary	others
Cc1nc2cc(C(=O)N3CCN(C(=O)C(Cl)Cl)CC3)ccc2n1C1CCCC1	3.2
O=S(=O)(c1cc(C(F)(F)F)ccc1Cl)N1CCN(c2ncnc3ccccc23)CC1	-2.0
CCCC1S/C(=N/N=C/c2ccco2)NC1=O (stereo not drawn)	1.9
COc1ccc(-c2noc(CNC(=O)c3ccoc3C)n2)cc1	14.8*	TbREL1 confirm=1.8
Cc1ccccc1NC(=S)N(CCN(C)C)C(C)c1ccccn1 (stereo not drawn)	13.7*	TbREL1 confirm=2.9
CCOC(=O)Cc1nc(N2CCCN(C(C)=O)CC2)c2c(C)c(C(=O)OCC)sc2n1	1.0
CCCC[C@H]1C2CC(OC(=O)NCCCC(=O)OCC)C(C2)[C@H]2CCCCN21 (stereo partly drawn)	1.6
COC(=O)C1=C(C)N(Cc2ccc(C(F)(F)F)cc2)C(=NCc2ccccc2C(F)(F)F)NC1c1cccc(Cl)c1 (stereo not drawn)	15.9*	TbREL1 confirm=20.0*
O=S(=O)(Nc1ccc(C(O)(C(F)(F)F)C(F)(F)F)cc1)c1cccs1	1.5
CC(C)C[C@@H]1CN=C(N)N1C[C@@H]1CCCN1C[C@@H](C(C)C)N1C[C@@H](Cc2ccccc2)N(CCCC2CCCC2)C1=N	12.6*
Cc1ccccc1C1CCC2(CCC(=O)N2CC[C@@H](O)c2ccccc2)CC1 (stereo partly drawn)	2.5
Nc1ccc2cc3ccc(N)cc3nc2c1	30.6*	TbREL1 confirm=-37.9
O=C(O)c1cc(N2N=C(C(F)(F)F)/C(=C/C=C/c3ccco3)C2=O)ccc1Cl	97.6*
CCCNC(=O)C(=O)NCCC1=CCCCC1	1.3
CC(C)(C)Sc1ccc(N)nc1	38.9*	TbREL1 confirm=4.6
CCCC(NCC(O)COc1ccc(-c2ccccc2)cc1)c1ccccc1 (stereo not drawn)	0.7
Clc1ccc(OCCOc2ccc(Br)nc2Br)c(Cl)c1	-1.1
